Assay outcomes (PubChem BioAssay)
UBC13 polyUb – inhibitors of human UBC13 polyubiquitin chain formation; AID 485273; inhibition, % at 20 µM; actives 0.47% (n = 330,000); P61088; TR-FRET; in the data active = inhibition above about 45%, passing the limit was not always enough
Target sequence (P61088 whole entry, looked up): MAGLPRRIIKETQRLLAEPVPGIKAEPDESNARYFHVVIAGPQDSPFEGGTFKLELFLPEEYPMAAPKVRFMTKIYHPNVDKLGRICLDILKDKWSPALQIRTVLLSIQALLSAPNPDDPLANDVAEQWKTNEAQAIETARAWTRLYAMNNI
GRIN3A LBD mod – modulates the human NR3A ligand-binding domain; NR3A LBD differential scanning fluorimetry, Tm shift; 0% = protein alone, 100% = glycine-bound protein; Tm shift relative to glycine control, % at 25 µM; actives 2.5% (n = 340,000);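 active = melting temperature shift of at least 10% of the positive control shift, at one fixed dose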
NALP1 yeast inh – blocks the NALP1 inflammasome reconstituted in yeast; S. cerevisiae NALP1/ASC/caspase-1 growth, X-gal OD620, 72 h; inhibition, % at 10 µM; actives 0.61% (n = 280,000); AID 2071; in the data active = inhibition mostly above about 24%, no sharp cut-off; inactive = mostly below about 32%
dFosB act – activators of mouse delta FosB homodimer; purified delta FosB, TAMRA-CDK5 oligo fluorescence polarization; percent of positive-control signal above neutral wells; actives 0.99% (n = 340,000); activation, % at 25 µM; P13346;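 active = mean activation above about 17%, with every replicate also reaching it, limit read from the data, passing the limit was not always enough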
Target sequence (P13346 whole entry, looked up): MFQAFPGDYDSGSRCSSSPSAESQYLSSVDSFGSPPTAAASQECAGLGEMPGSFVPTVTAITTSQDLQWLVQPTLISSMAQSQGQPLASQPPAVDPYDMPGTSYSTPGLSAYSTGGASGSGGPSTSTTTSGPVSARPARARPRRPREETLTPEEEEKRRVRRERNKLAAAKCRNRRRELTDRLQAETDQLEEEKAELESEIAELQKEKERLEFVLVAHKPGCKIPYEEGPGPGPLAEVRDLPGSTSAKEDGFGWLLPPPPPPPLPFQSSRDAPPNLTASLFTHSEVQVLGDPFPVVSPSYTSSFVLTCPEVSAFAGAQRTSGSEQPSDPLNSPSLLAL
CR mimetic SO – yeast age-related superoxide inhibition as caloric restriction mimetic; S. cerevisiae aged cells, superoxide DHE fluorescence; active compounds read low; AID 2690; superoxide response (% of plate mean), % at 10 µM; actives 0.18% (n = 330,000);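 active = superoxide response under a set limit, about three screen SD below normal, cut at about 65% in these data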;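 note: yeast aged for seven days with compound at 30 °C before DHE staining; 100% = average MFI of all compound-treated wells on the plate with controls excluded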
An asterisk follows results filed as active; ? = inconclusive; · = no result given; ! = repeats disagree. Hits are enriched below; roughly 4.3% of the tested compounds scored in any of these assays.

SMILES	UBC13 polyUb	GRIN3A LBD mod	NALP1 yeast inh	dFosB act	CR mimetic SO
Cc1ccc(/C=N/n2c(-c3ccc(Cl)cc3)n[nH]c2=S)s1	-8	21*	-7	?	91
C#CCN1C(=O)S/C(=C/c2cc(C)n(CC)c2C)C1=O	-2	33*	12	-2	82
COc1ccc(S(=O)(=O)Nc2ccc(S(=O)(=O)Nc3ccc(F)cc3)cc2)cc1C	-4	16*	10	-11	106
CC(C)(C)OC(=O)N1CCC(CC2CC(c3ccccc3)=NO2)(C(=O)NCc2ccccc2)CC1 (stereo not given)	2	-1	·	-4	107
Cc1ccc2nc(CSc3nc(C)ccc3C#N)[nH]c2c1	-8	29*	-14	-6	103
COC(=O)C1CCN(C(=O)/C=C/c2ccc3c(c2)OCO3)CC1	-8	-1	10	2	96
COc1cccc2c(SCC(=O)N/N=C/c3ccc(O)cc3O)cc(C)nc12	35	26*	-23	11	·
COCCNc1nc(-c2cc(C)n(CCc3ccc(OC)cc3)c2C)cs1	-14	2	12	-2	114
Nc1nonc1N/N=C\c1ccccc1	4	18*	-2	-7	86
COc1ccc(Nc2nc(-c3cccc([N+](=O)[O-])c3)nc3ccccc23)c(OC)c1	2	21*	2	-1	104
Cc1ccnc(NC(c2ccccc2)c2ccc3cccnc3c2O)c1 (stereo not given)	·	148*	·	11	·
Cc1ncc([N+](=O)[O-])n1CC(=O)Nc1ccc(F)cc1	4	1	24	5	106
Cc1cc(C)c2c(N)c(-c3nc4ccccc4[nH]3)sc2n1	1	4	-6	-3	86
COc1ccc(/C=C2\C(=O)N(c3c(Cl)cc(Cl)cc3Cl)N=C2NC(=O)c2cccc([N+](=O)[O-])c2)cc1	·	13*	-4	-2	101
COc1ccc(CNCCC(c2ccc(OC)cc2)c2ccccc2OC)cc1 (stereo not given)	9	-4	36	-1	99
N#Cc1ccc(NC(=O)Nc2ccc(Oc3ccc(NC(=O)Nc4ccc(C#N)cc4)cc3)cc2)cc1	-8	32*	22	-9	98
O=S(=O)(c1ccccc1)N1CCN(c2ncccn2)CC1	-3	-2	5	-9	111
CCO[C@@H]1OC(C(=O)NCc2ccccc2)=C[C@H](C2CC2)[C@H]1CCCO	9	5	-12	5	·
CNC(=O)c1cccnc1Nc1cccc(C(F)(F)F)c1	-5	-3	42	-1	114
COc1ccc(CN(C)CC(=O)Nc2ccc(Cl)cc2F)c(OC)c1	22	1	15	·	98
CCOC(=O)C(C)Oc1ccc(OCc2ccccc2)cc1 (stereo not given)	23	2	18	4	108
COc1cc2c(cc1OC)C(C(=O)NCCN(C)C)C(c1cccs1)N(C)C2=O (stereo not given)	0	1	2	0	102
CCOc1cc(C)c(S(=O)(=O)N2CCCCC2)cc1C	0	-2	1	2	87
COc1cc(NC(=S)NCc2ccco2)cc(OC)c1OC	10	19*	4	2	98
CC1=CC(=O)C=CC1(C)C(Cl)Cl (stereo not given)	-8	-3	23*	4	116
SMILES	UBC13 polyUb	GRIN3A LBD mod	NALP1 yeast inh	dFosB act	CR mimetic SO
Cc1ccc(S(=O)(=O)Nc2ccccc2N(C)S(=O)(=O)c2ccc(C)cc2)cc1	7	13*	·	2	89
C=CCc1cccc(/C=N/NC(=O)c2ccc3nc[nH]c3c2)c1O	-5	11*	6	19*	123
O=c1[nH]c2ccc(S(=O)(=O)N3CCN(Cc4ccccc4)CC3)cc2[nH]c1=O	10	11*	-2	-15	87
CCCCCN(C(=O)CCC(=O)OCc1ccccc1C)c1c(N)n(CCCC)c(=O)[nH]c1=O	-6	0	·	-4	108
CCc1ccc(/C=N/NC(=O)c2c[nH]c3ccccc23)s1	2	30*	22	-9	122
CCSc1nsc(NC(=O)Nc2cccc(OC)c2)n1	9	16*	-1	-9	102
N#C/C(=C\c1ccc(OCc2ccccc2)cc1)C(N)=O	-9	12*	7	-17	103
COc1ccccc1N1CCN(C2CCCN(C(=O)c3cccc(-c4ccco4)c3)C2)CC1 (stereo not given)	-8	-2	16	-5	94
CC(O)c1nc2ccccc2n1CC(=O)Nc1ccc(F)cc1Cl (stereo not given)	1	-8	18	5	96
Nc1nonc1N/N=C/c1c(O)ccc2ccccc12	38	25*	-8	5	102
COc1ccc(C(=O)COC(=O)CNC(=O)c2ccc(OC)cc2)cc1	13	11*	13	-7	139
CCOC(=O)c1c(C)nc2ccccc2c1-c1ccccc1	-4	1	37	0	104
Cc1ccc(CN2CCN(Cc3cnc(N4CCOCC4)s3)CC2CCO)o1 (stereo not given)	0	-1	26*	-3	99
CCN1C(=O)/C(=C/C=C2\N(CC)c3cc(S(=O)(=O)N(C)C)ccc3N2c2ccccc2)SC1=S	-74	0	-2	91*	103
Cc1ccc2nc(SCc3ccc([N+](=O)[O-])cc3)nc(C)c2c1	-6	13*	30	-3	111
O=C(COc1ncnc2cc([N+](=O)[O-])ccc12)NCCc1ccc(Cl)cc1	-3	-5	-2	-11	99
COc1ccc(-c2csc(NC(=O)CSc3ncn[nH]3)n2)cc1OC	-1	0	1	-2	103
Fc1cccc(CCN2CCNC[C@@H]2c2ccccc2)c1	6	1	·	3	120
CCOC(=O)c1sc(NC(=O)/C=C/c2ccccc2)nc1C	7	10*	26	3	99
Cc1cc(-c2nnc(SCC(=O)Nc3ccccc3C(F)(F)F)o2)c(C)n1-c1ccccc1	-6	-1	44*	2	105
Nc1nonc1-n1nnc(C(=O)N/N=C/c2ccc(OCc3ccccc3)cc2)c1CN1CCCCC1	-12	18*	12	4	108
O=C(CCC(=O)NC1CCCCC1)Nc1cccnc1	1	-4	14	3	102
COc1ccc(-n2sc3ccc(F)cc3c2=O)cc1	-16	28*	·	0	115
COc1cc(NC(=S)NC(C)=O)ccc1NC(=O)C(C)C	-3	11*	12	-3	112
CC1(C)Cc2c(sc3nc(N/N=C/c4ccccc4)[nH]c(=O)c23)CO1	-1	-9	17	4	94
SMILES	UBC13 polyUb	GRIN3A LBD mod	NALP1 yeast inh	dFosB act	CR mimetic SO
C=C(C(=O)c1ccccc1)C(NC(C)(C)C)c1ccccc1 (stereo not given)	·	0	·	2	·
Cc1ccc(O)c(Nc2nc(-c3ccccc3)nc3ccccc23)c1	-1	9	32	-4	90
C#CCOCCOCCOCCNc1nc(N2CCN(C(=O)[C@H]([C@@H](C)O)n3cc(CCCCN)nn3)CC2)nc(N2CCN(C(=O)[C@H]([C@@H](C)CC)n3cc(CCCCN)nn3)CC2)n1	1	1	·	6	106
COC(=O)C(CC(C)C)NC(=O)C(N)Cc1ccccc1 (stereo not given)	10	1	10	4	91
COc1ccc(OCC(=O)NCCc2c[nH]c3ccccc23)cc1	7	1	5	-5	97
CCOC(=O)C[C@H]1c2ccccc2S(=O)(=O)N1c1ccccc1	-2	-3	·	-4	85
